From PubChem BioAssay
Active and inactive are the calls of the source.

Experiment: FRG1 promoter luciferase signal modulators, primary screen, FRG1 inhibition for FSHD, cell-based, C2C12 myotubes, firefly/Renilla luciferase, luminescence (AID 1084)
Conditions: higher = more signal, called active from +8 up or from −8 down

z-score, inactive:
COCCOC(=O)N1C(=O)[C@@]2(c3cc(C#Cc4ccc(OC)cc4)ccc31)[C@H](C(=O)N1CCN(c3ncccn3)CC1)[C@H]1C(=O)O[C@H](c3ccccc3)[C@H](c3ccccc3)N1[C@@H]2c1ccc(O)cc1 -1.3, COC(=O)C(CC#Cc1ccc2c(c1)[C@]1(C(=O)N2)[C@H](C(=O)NC[C@H](O)c2ccccc2)[C@H]2C(=O)O[C@H](c3ccccc3)[C@H](c3ccccc3)N2[C@@H]1c1ccc(OCCO)cc1)C(=O)OC 1.9, O=C1C2C=CC(C(O)c3ccc(-c4ccccc4)s3)N(n3cnnc3)C2C(=O)N1Cc1ccccc1 (stereo not given) 0.545, O=c1cccc(C=Cc2ccccc2)o1 0.242, C=C(C(=O)CC[C@H](OC(C)=O)c1ccc(OCCO)cc1)C(C)C -2.5, CCCC[C@H]1OB(O)C[C@H]2C1=C(C)C[C@H]1C(=O)N(Cc3ccccc3)C(=O)[C@H]12 0.758, CCCCC(CC)C(O)C1C=CC2C(=O)N(c3ccccc3)C(=O)C2N1Nc1ccccc1 (stereo not given) -0.274, O=C(OCCF)C1=CCC(c2cccc(Cl)c2)O1 (stereo not given) -1.68, COCC1=C2[C@@H](CCc3ccccc3)OB(O)C[C@@H]2[C@@H]2C(=O)N(Cc3ccccc3)C(=O)[C@@H]2C1 -3.66, CC(C)C[C@@H]1NC(=O)[C@H]2C[C@@H](C(=O)NCCCCCNC(=O)CS)[C@@H](c3cccc(OCCO)c3)N2C1=O 0.209, COc1ccc(CCN2C(=O)[C@@]3(Cc4ccccc42)c2ccccc2C(=O)N(Cc2ccccc2Cl)[C@H]3c2ccc(CO)cc2)cc1 -0.236, CCCCCN1CC=CC23O[C@@H]4C=CCOC(=O)[C@@H]4[C@H]2C(=O)N(CCCO)[C@@H]3C1=O (stereo not given in full) -0.482, O=C1OCCC=C[C@H]2OC34C=CCN(Cc5ccccc5)C(=O)[C@H]3N(CCCCCCO)C(=O)[C@@H]4C12 (stereo not given in full) -0.386, CN(C)CCCCNC(=O)[C@H]1C[C@H]2C(=O)N[C@@H](Cc3ccccc3)C(=O)N2[C@H]1c1ccc(O)cc1 1.85, COCCOC(=O)N1C(=O)[C@@]2(c3cc(C#CCC(C(=O)OC)C(=O)OC)ccc31)[C@H](c1ccccc1OCCO)N1[C@H](c3ccccc3)[C@H](c3ccccc3)OC(=O)[C@H]1[C@@H]2C(=O)N1CCc2cc(OC)c(OC)cc2C1 -0.285, COC(=O)[C@@]1(Cc2ccccc2)[C@H]2c3cc(C(=O)N(C)C)n(Cc4c(-c5ccccc5)noc4C)c3C[C@H]2CN1C(=O)c1ccccc1 1.6, O=C1C[C@@](C(=O)NC2CC2)(c2ccc([N+](=O)[O-])cc2)[C@@H](c2ccc(CO)cc2)N1CC12CC3CC(CC(C3)C1)C2 -0.962, COCCOC(=O)N1C(=O)[C@@]2(c3cc(C#CC4=CCCCC4)ccc31)[C@H](C(=O)NC[C@H](O)c1ccccc1)[C@H]1C(=O)O[C@H](c3ccccc3)[C@H](c3ccccc3)N1[C@@H]2c1ccc(O)cc1 0.591, CC(C)NC(=O)[C@@]1(Cc2ccccc2I)c2ccccc2C(=O)N(Cc2ccccc2)[C@H]1c1ccc(CO)cc1 -2.91, O=C1N(CCS(=O)(=O)c2ccccc2)c2ccccc2C[C@@]12COC(c1ccc(OCCCO)cc1)=N2 1.18, CC(C)(C)N1CC=CC23O[C@@H]4C=CCOC(=O)[C@@H]4[C@H]2C(=O)N(CCCCCO)[C@@H]3C1=O (stereo not given in full) 0.952, COCCOC(=O)N1C(=O)[C@@]2(c3cc(C#CCNC(N)=O)ccc31)[C@H](C(=O)N1CCN(c3ncccn3)CC1)[C@H]1C(=O)O[C@H](c3ccccc3)[C@H](c3ccccc3)N1[C@@H]2c1ccccc1OCCO -0.311, COCCOC(=O)N1C(=O)[C@@]2(c3ccccc31)[C@H](c1ccc(O)cc1)N1[C@H](c3ccccc3)[C@H](c3ccccc3)OC(=O)[C@H]1[C@@H]2C(=O)N1CCc2cc(OC)c(OC)cc2C1 -1.47, CCCN1C(=O)[C@]2(COC(c3ccc(OCCCO)cc3)=N2)Cc2ccccc21 -0.0593, NC(=O)NCC#Cc1ccc2c(c1)[C@]1(C(=O)N2)[C@H](C(=O)NC[C@H](O)c2ccccc2)[C@H]2C(=O)O[C@H](c3ccccc3)[C@H](c3ccccc3)N2[C@@H]1c1ccc(O)cc1 1.11, CC(C)N1C(=O)c2ccccc2[C@@H](C(=O)NCCCN(C)C)[C@@H]1c1ccc(CO)cc1 0.0159, CC(C)=CCCC(C)=CC(O)C1C=CC2C(=O)N(c3ccccc3)C(=O)C2N1Nc1ccccc1 (stereo not given) -2.84, CN(C)CCCCCCNC(=O)[C@H]1C[C@H]2C(=O)N[C@@H](CCCCN)C(=O)N2[C@H]1c1ccc(O)cc1 0.369, O=C1O[C@H](c2ccccc2)[C@H](c2ccccc2)N2[C@H]1[C@@H](C(=O)N1CCN(c3ncccn3)CC1)[C@]1(C(=O)Nc3ccccc31)[C@H]2c1ccc(OCCO)cc1 1.03, COc1cc2c(cc1O)C(C)N(Cc1cccc(OC(F)(F)F)c1)CC2 (stereo not given) 0.734, [N-]=[N+]=NCc1ccccc1C[C@@]1(C(=O)N2CCOCC2)N=C(c2ccc(OCCCO)cc2)O[C@@H]1c1ccccc1CN=[N+]=[N-] -3.63, N[C@@H](Cc1ccccc1)Cn1cc(-c2ccccc2)nn1 0.874, CC(=CC1CCCCC1)[C@@H](NC(=O)c1ccc(C(F)(F)F)cc1)c1ccc(-c2ccccc2)cc1 0.235, CCOC(=O)C[C@H]1[C@H](OC(=O)c2ccccc2-c2ccccc2)[C@@H](NC(=O)c2ccc3ccccc3c2)c2cc(OCCCO)ccc2N1C(=O)c1ccc2ccccc2n1 0.122, CC(c1ccccc1)C(O)C1C=CC2C(=O)NC(=O)C2N1Nc1ccccn1 (stereo not given) 1.14
